# According to PubChem BioAssay (Tox21):
# Values joined by “and” are separate entries in the source; they are usually repeats but may differ in a detail not shown here. Equal entries are not always repeated. Results filed as inconclusive are left out. Where a call stands in place of a potency, no number is given. Some structures have more than one record in an assay (separate samples or runs), and their calls can disagree. Active and inactive are the calls of the source. Calls come from the whole dose curve; as a rule, active = well fitted curve in the direction sought with a large enough effect in the repeat runs; inconclusive = weak or mixed curves; inactive = no such curve, though single readings can be large; an effect the other way counts as inactive or inconclusive.
# Tests used:
# [1] = A CellTox Green Cytotoxicity Assay to monitor cytotoxicity in HEK293 cells - 40 hour (AID 1224871); note: nearly all actives have a fitted effect of over 45% in size
# Summary of the method: (§1)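 HEK293 cells, 600/well, were preincubated 5 hours and then exposed to compounds at 37 C for up to 40 hours. A cell-impermeant cyanine dye staining dead-cell DNA was read by fluorescence at 0, 8, 16, 24, 32 and 40 h time points.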
# [2] = qHTS RealTime-Glo MT Cell Viability Assay in HEK293 cells - 16 hour (AID 1224872); note: nearly all actives have a fitted effect of over 50% in size; note: potency is the fitted concentration of half-maximal effect
# Summary of the method: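 Assay medium contained NanoLuc luciferase plus cell-permeant prosubstrate, added with HEK293 cells at 600 cells/well. After 5 h at 37 C/5% CO2 compounds were added; plates stayed at 37 C for 40 h with serial luminescence reads.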
# [3] = qHTS RealTime-Glo MT Cell Viability Assay in HepG2 cells - 8 hour (AID 1224873); note: nearly all actives have a fitted effect of over 55% in size
# Summary of the method: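 Real-time viability: cells seeded at 600 per well together with NanoLuc and cell-permeant prosubstrate, compounds added after 5 h incubation. Luminescence tracked at 0, 8, 16, 24, 32 and 40 h of exposure.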
# [4] = qHTS RealTime-Glo MT Cell Viability Assay in HEK293 cells - 40 hour (AID 1224874); conditions: RealTime-Glo luminescence; max response: stronger effect = lower value; note: nearly all actives have a fitted effect of over 50% in size
# Summary of the method: (§2)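 600 cells/well were plated with the nonlytic NanoLuc/prosubstrate reagent, pre-incubated 5 h, then given 23 nL of compound in DMSO. Incubation at 37 C for 40 h, with luminescence from viable-cell-reduced substrate read repeatedly from 0 h.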
# [5] = A CellTox Green Cytotoxicity Assay to monitor cytotoxicity in HEK293 cells - 24 hour (AID 1224875); note: series mostly up to about 77 µM; nearly all actives have a fitted effect of over 45% in size
# Summary of the method: as §1
# [6] = A CellTox Green Cytotoxicity Assay to monitor cytotoxicity in HepG2 cells - 16 hour (AID 1224876); note: nearly all actives have a fitted effect of over 45% in size
# Summary of the method: (§3)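 HepG2 cells, 600/well, preincubated 5 h with CellTox Green dye, then exposed to Tox21 compounds in DMSO at 37 C for up to 40 h. Dead-cell DNA fluorescence read at the indicated time point.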
# [7] = qHTS RealTime-Glo MT Cell Viability Assay in HepG2 cells - 32 hour (AID 1224877); note: nearly all actives have a fitted effect of over 55% in size
# Summary of the method: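 qHTS, HepG2, 600 cells/well, RealTime-Glo (NanoLuc + prosubstrate) added with cells; 5 h preincubation; DMSO compound addition; 37 C; luminescence at 0/8/16/24/32/40 h.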
# [8] = A CellTox Green Cytotoxicity Assay to monitor cytotoxicity in HepG2 cells - 24 hour (AID 1224878); note: nearly all actives have a fitted effect of over 45% in size
# Summary of the method: as §3
# [9] = A CellTox Green Cytotoxicity Assay to monitor cytotoxicity in HepG2 cells - 40 hour (AID 1224879); note: nearly all actives have a fitted effect of over 40% in size
# Summary of the method: as §3
# [10] = qHTS RealTime-Glo MT Cell Viability Assay in HEK293 cells - 0 hour (AID 1224880)
# Summary of the method: as §2
Compound,Potency [1],Potency [2],Potency [3],max response [4],Potency [5],Potency [6],Potency [7],Potency [8],Potency [9],outcome [10]
CN(C)[C@@H]1C(=O)C(C(N)=O)=C(O)[C@@]2(O)C(=O)C3=C(O)c4c(O)cccc4[C@@](C)(O)[C@H]3[C@H](O)[C@@H]12,inactive,inactive,inactive,8.46% (inactive) [middle of 4 runs],inactive,inactive,inactive,inactive,inactive,inactive
N#CS,inactive,inactive,inactive,6.52% (inactive) [middle of 4 runs],inactive,inactive,inactive,inactive,inactive,inactive
CCCCCCCCCCn1cc[n+](C)c1,–,inactive and 346 nM (active),–,–,–,–,–,–,–,–
